According to PubChem BioAssay:

Tests used:
[1] = system: Human papillomavirus type 1a protein E7 (residues 44-93); assay: HPV1a E7 fragment binders on microarrays, primary screen, biochemical, small-molecule microarray, residues 44-93, 635 nm fluorescence (AID 1108); details: small-molecule microarray binding, fluorescence 635 nm; higher = more signal;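 note: E7 fragment applied at 1 µg/mL in TBST for 1 h at 4 C; score combines spot fluorescence with its signal to noise ratio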
[2] = modulators of HCV replicon luciferase signal, primary screen, HCV replication inhibitor project, Huh7 cells, luciferase reporter (AID 1109); details: 48 h, higher = more signal;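 note: huh7 hepatoma cells harbouring a luciferase neomycin HCV replicon reporter; luciferase luminescence as measure of HCV replicon replication; test concentration not given here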
[3] = molecular target: Left-right determination factor 2 (Homo sapiens) (UniProt O00292); assay: LEFTY2 binders on small-molecule microarrays, primary screen, biochemical, small-molecule microarray, 635 nm fluorescence scan (AID 1110); details: LEFTY2 binding, higher = more signal
Left-right determination factor 2 (Homo sapiens), sequence (O00292 whole entry, looked up): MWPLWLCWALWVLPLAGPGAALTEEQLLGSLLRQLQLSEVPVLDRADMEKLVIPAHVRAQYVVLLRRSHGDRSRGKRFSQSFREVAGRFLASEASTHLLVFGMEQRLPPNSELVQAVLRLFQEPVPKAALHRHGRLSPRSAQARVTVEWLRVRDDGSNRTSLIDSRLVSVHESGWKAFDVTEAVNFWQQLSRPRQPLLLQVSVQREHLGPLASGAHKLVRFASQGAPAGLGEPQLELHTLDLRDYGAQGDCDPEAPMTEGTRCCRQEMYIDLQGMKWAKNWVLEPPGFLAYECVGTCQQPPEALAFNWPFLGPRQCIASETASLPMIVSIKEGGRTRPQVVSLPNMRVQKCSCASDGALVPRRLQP

[4] = molecular target: Calmodulin-1 (Homo sapiens) (UniProt P0DP23); assay: CALM1 binders on microarrays, EGTA buffer, profiling panel, biochemical, small-molecule microarray, Cy5-labelled CALM1 (AID 1111); details: Cy5-CALM1 binding fluorescence, higher = more signal;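 note: labelled calmodulin applied in Tris saline Tween buffer holding calcium plus EGTA and DTT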
[5] = molecular target: Calmodulin-1 (Homo sapiens) (UniProt P0DP23); assay: calcium-bound CALM1 binders on microarrays, profiling panel, artefact control for SMM control-protein annotation, biochemical, small-molecule microarray, Cy5-labelled CALM1, plus calcium (AID 1112); details: Cy5-CALM1 binding fluorescence, higher = more signal;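 note: score merges spot fluorescence with signal to noise from triplicate slides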
[6] = small-molecule microarray binders of probe aWnt5a, primary screen, biochemical, biotinylated probe, 635/667 nm fluorescence (AID 1113); details: higher = more signal;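 note: score merges 667 nm fluorescence intensity with signal-to-noise per printed feature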
[7] = small-molecule microarray binders of probe aShh, primary screen, biochemical, biotinylated probe, 635/667 nm fluorescence (AID 1114); details: higher = more signal;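 note: probe is biotin-labelled aShh protein from a stem cell growth factor screen; measures binding of labelled protein to compounds printed on the slide; score merges feature fluorescence at 667 nm with signal-to-noise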
[8] = small-molecule microarray binders of probe aNog, primary screen, biochemical, biotinylated probe, 635/667 nm fluorescence (AID 1115); details: higher = more signal;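 note: probe is biotinylated aNog protein used at 0.15 µg/mL for 1 h at 4 C; z-score combines 667 nm fluorescence of each spot with its signal to noise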
[9] = molecular target: Torsin-1A-interacting protein 1 (Homo sapiens) (UniProt Q5JTV8); assay: LAP1 binders from COS7 cell lysate, primary screen, small-molecule microarray, 635/667 nm fluorescence (AID 1116); details: COS7-hLAP1 lysate binding, 635 nm fluorescence, higher = more signal
Torsin-1A-interacting protein 1 (Homo sapiens), sequence (Q5JTV8 whole entry, looked up): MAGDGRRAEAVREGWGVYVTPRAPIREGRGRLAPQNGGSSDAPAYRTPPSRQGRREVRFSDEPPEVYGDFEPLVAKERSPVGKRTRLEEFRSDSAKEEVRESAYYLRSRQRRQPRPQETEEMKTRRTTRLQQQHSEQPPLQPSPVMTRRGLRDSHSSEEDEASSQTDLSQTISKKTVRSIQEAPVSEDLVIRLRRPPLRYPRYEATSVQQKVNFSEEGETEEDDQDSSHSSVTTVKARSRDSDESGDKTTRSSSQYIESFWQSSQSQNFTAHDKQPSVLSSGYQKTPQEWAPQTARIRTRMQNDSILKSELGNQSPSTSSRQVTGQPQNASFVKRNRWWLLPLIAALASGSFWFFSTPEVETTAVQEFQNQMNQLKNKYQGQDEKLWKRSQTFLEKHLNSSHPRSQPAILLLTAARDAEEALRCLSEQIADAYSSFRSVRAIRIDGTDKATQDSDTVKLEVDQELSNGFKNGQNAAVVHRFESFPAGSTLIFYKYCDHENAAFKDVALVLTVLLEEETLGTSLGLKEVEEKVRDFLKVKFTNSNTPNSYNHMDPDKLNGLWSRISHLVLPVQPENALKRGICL

[10] = molecular target: Alpha-bungarotoxin (Bungarus multicinctus) (UniProt P60615); assay: alpha-bungarotoxin binders on microarray, profiling panel, artefact control for SMM control protein annotation, biochemical, small-molecule microarray, Alexa647 label, 635/667 nm fluorescence (AID 1117); details: alpha-BTX-A647 binding fluorescence, higher = more signal
Alpha-bungarotoxin (Bungarus multicinctus), sequence (P60615 whole entry, looked up): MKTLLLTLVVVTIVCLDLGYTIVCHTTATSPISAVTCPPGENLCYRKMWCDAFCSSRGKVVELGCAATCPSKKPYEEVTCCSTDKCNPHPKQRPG

Compound | composite z-score [1] | z-score [2] | composite z-score [3] | composite z-score [4] | composite z-score [5] | composite z-score [6] | composite z-score [7] | composite z-score [8] | composite z-score [9] | composite z-score [10]
C=Cc1ccc([C@H]2N[C@H](C(=O)O)CC[C@@H]2C)cc1 | -1.08 | -1.09 | 0.712 | -0.478 | 0.222 | -0.105 | -0.0553 | -0.147 | -0.0037 | -0.112
COC(=O)CC=C[C@@H](C)[C@@H](C=NOCC[C@@H]1C=C[C@H](OC(C)=O)[C@@H](COC(C)=O)O1)OC | 0.107 | -0.488 | 0.589 | -1 | -1.78 | -0.0346 | 0.284 | -0.205 | 0.473 | -0.484
CCOC(=O)[C@H](CC(C)C)NC(=O)CCC1CC(OC(=O)NCc2cccc3ccccc23)CC2(CCCC(COC(=O)NCC3CCCCC3)O2)O1 (stereo not given in full) | 1.31 | -1.93 | 0.559 | 0.162 | -0.376 | -0.0792 | -0.2 | -0.256 | 0.158 | 0.742
CC(C)(C)N1C(=O)[C@H]2[C@H]3[C@H](O)C=CC(=O)[C@@H]3CC[C@H]2C1=O | 0.264 | 0.133 | 0.296 | 0.0361 | -0.586 | -0.13 | 0.0121 | 0.0637 | -0.288 | 0.0991
O=C1[C@H]2[C@H]3[C@H](O)[C@H](O)CC(=NOCc4ccccc4)[C@@H]3CC[C@H]2C(=O)N1Cc1ccc2c(c1)OCO2 | 0.0666 | -0.276 | 0.517 | -0.206 | -0.211 | -0.091 | -0.154 | -0.23 | 0.366 | 0.576
CCCNC(=O)OC[C@H]1O[C@H](c2ccccc2)C=C[C@@H]1Oc1ccc(OC)cc1 | -0.823 | -0.974 | 0.424 | -0.598 | -0.202 | -0.132 | -0.153 | -0.343 | 0.124 | -0.0001
COc1ccc(O[C@H]2C=C[C@@H](c3ccccc3)O[C@@H]2CON=CC[C@@H]2C=C[C@H](OC(C)=O)[C@@H](COC(C)=O)O2)cc1 | -0.332 | -0.821 | 0.425 | -0.169 | -0.282 | -0.145 | -0.221 | -0.083 | 0.28 | -0.0924
CCOC(=O)[C@H](CC(C)C)NC(=O)CCC1CC(OC(=O)NCc2cccc3ccccc23)CC2(CCCC(COC(=O)NCCOC)O2)O1 (stereo not given in full) | 1.34 | 0.339 | 0.629 | -0.24 | -0.418 | -0.116 | -0.128 | -0.0653 | 0.481 | 0.0702
O=C1CCCC(C2=CCCCC2=O)C1 (stereo not given) | -0.281 | -0.293 | 0.524 | -0.732 | -1.38 | -0.0548 | 0.116 | -0.14 | 0.086 | -0.19
COc1ccc(C#C[C@@H]2C=C[C@H](OC(C)=O)[C@@H](COC(C)=O)O2)cc1 | 0.318 | -2.21 | 0.591 | -0.268 | -0.534 | -0.2 | -0.0471 | -0.208 | 0.257 | 0.193
CON=Cc1ccc(C(=O)N2[C@H](c3ccc(C)cc3)[C@@H](C)CC[C@H]2C(=O)OC)cc1 | 1.25 | -1.33 | -0.203 | -0.129 | -0.121 | -0.0044 | 0.0684 | -0.0503 | -0.0018 | 0.449
CO[C@@H]1COC(=O)CC=C[C@@H](C)[C@@H]2C=C[C@H](O)[C@@H](COC(=O)CC=C[C@H]1C)O2 | -0.913 | 0.0581 | 1.5 | -1.12 | -2.14 | -0.224 | -0.0146 | -0.349 | 0.27 | 0.149
CC(C)CCN1CCc2nc(COc3ccccc3)c3c(c2C1)CO[C@@H](C)C3 | 0.25 | 0.911 | 0.0637 | 0.683 | 0.0677 | -0.118 | 0.0796 | 0.15 | 0.686 | 0.221
CCOC(=O)[C@H](Cc1ccccc1)NC(=O)CCC1CC(OC(=O)NCc2cccc3ccccc23)CC2(CCCC(COC(=O)NCc3cccc(C(F)(F)F)c3)O2)O1 (stereo not given in full) | 0.72 | -0.771 | -0.131 | 0.716 | 0.143 | -0.0816 | -0.345 | -0.213 | 0.465 | 0.362
CO[C@H]1COC(=O)[C@@H]2CCCN2C(=O)CC=C[C@@H](C)[C@H](OC)COC(=O)[C@@H](OCc2ccccc2)C=C[C@@H]1C | -0.556 | -0.389 | 1.04 | -0.584 | -1.15 | -0.0882 | -0.2 | -0.408 | 0.0642 | -0.178
CCOC(=O)CCN1C(=O)[C@H]2[C@H]3[C@H](O)[C@H](O)CC(=NOCC(C)C)[C@H]3CC[C@H]2C1=O | -0.245 | 0.453 | 0.0607 | -0.271 | -0.26 | -0.0346 | -0.209 | 0.0669 | 0.326 | 0.797

Compound | composite z-score [1] | z-score [2] | composite z-score [3] | composite z-score [4] | composite z-score [5] | composite z-score [6] | composite z-score [7] | composite z-score [8] | composite z-score [9] | composite z-score [10]
CCOC(=O)[C@H](Cc1ccccc1)NC(=O)CCC1CC(OC(=O)NCc2cccc3ccccc23)CC2(CCCC(COC(=O)NCC(c3ccccc3)c3ccccc3)O2)O1 (stereo not given in full) | 0.313 | -1.46 | 0.567 | -0.328 | -0.43 | -0.096 | -0.2 | -0.187 | 0.18 | -0.0602
O=C1[C@H]2[C@H]3[C@H](O)[C@H](O)CC(=NOC[C@@H](O)COCc4ccco4)[C@H]3CC[C@H]2C(=O)N1c1ccc(F)cc1F | -3.61 | -0.988 | 0.0845 | -1.3 | -1.07 | -0.282 | -0.504 | 1.39 | 0.346 | -0.59
CCOC(=O)[C@H](Cc1ccccc1)NC(=O)CCC1CC(OC(=O)NCc2ccc3c(c2)OCO3)CC2(CCCC(COC(=O)NCCC(C)C)O2)O1 (stereo not given in full) | 1.38 | -1.01 | 0.619 | 0.487 | -0.252 | 0.0704 | 0.0639 | -0.19 | 0.0293 | 0.434
CC(=O)OC[C@H]1O[C@H](C#Cc2ccccc2)C=C[C@@H]1OC(C)=O | -0.234 | -2.92 | 0.711 | -0.376 | -0.449 | -0.119 | -0.124 | 0.115 | 0.288 | -0.686
COC(=O)[C@H](C)NC(=O)CCC1CC(OC(=O)NCc2cccc3ccccc23)CC2(CCCC(COC(=O)NCC(c3ccccc3)c3ccccc3)O2)O1 (stereo not given in full) | 1.32 | -0.977 | 0.889 | -0.0132 | -0.265 | -0.0185 | -0.273 | -0.0157 | 0.345 | 0.0226
COc1ccc(O[C@H]2C=C[C@@H](c3ccccc3)O[C@@H]2CON=C(C)CCC(=O)OC[C@H]2O[C@H](c3ccccc3)C=C[C@@H]2Oc2ccc(OC)cc2)cc1 | -1.52 | -1.15 | -1.08 | -0.63 | -0.702 | -0.176 | -0.276 | 0.646 | -1.17 | -0.792
COC(=O)CC=C[C@@H](C)[C@@H](C=NO[C@@H]1O[C@H](COC(C)=O)[C@@H](OC(C)=O)[C@H](OC(C)=O)[C@H]1OC(C)=O)OC | -0.428 | -1.57 | 0.499 | -0.937 | -1.48 | -0.175 | -0.309 | -0.249 | -0.461 | -0.463
CC(C)CON=C1C[C@@H](O)[C@@H](O)[C@@H]2[C@@H]3C(=O)N(C4CCCCC4)C(=O)[C@@H]3CC[C@@H]12 | -0.991 | -1.6 | 0.0528 | -0.333 | -0.558 | -0.178 | -0.279 | -0.417 | 0.136 | 0.673
COc1ccc(COC(=O)NN=C2C[C@@H](O)[C@@H](O)[C@@H]3[C@@H]4C(=O)N(Cc5ccccc5)C(=O)[C@@H]4CC[C@H]23)cc1 | 1.36 | -0.632 | -0.475 | 0.0114 | -0.435 | -0.0758 | -0.206 | 0.194 | 0.589 | 0.469
CC(=O)OC[C@H]1O[C@H](CCON=C2[C@H]3CCn4c(=O)n(-c5ccccc5)c(=O)n4[C@H]3[C@H](O)[C@@H]3O[C@H]23)C=C[C@@H]1OC(C)=O | 0.253 | -4.82 | 0.5 | -0.151 | -0.354 | 0.0001 | 0.089 | 0.449 | 0.322 | 0.415
O=C1CCCC=C1C(O)CCCCBr (stereo not given) | 0.619 | -4.22 | -0.0175 | 1.35 | 0.403 | -0.124 | 0.191 | -0.438 | 0.293 | 2.09
CCOC(=O)NN=C1C[C@@H](O)[C@@H](O)[C@@H]2[C@@H]3C(=O)N(c4cccc(Oc5ccccc5)c4)C(=O)[C@@H]3CC[C@@H]12 | -0.269 | -0.912 | 0.144 | -0.0069 | -0.434 | -0.0165 | -0.32 | -0.444 | -0.127 | 1.32
C=CC[C@@H]1C=C[C@H](ON=C(C)CCC(=O)OC[C@H]2O[C@H](c3ccccc3)C=C[C@@H]2Oc2ccc(OC)cc2)[C@@H](CO)O1 | -0.0821 | -1.54 | -0.189 | -0.725 | -0.878 | -0.152 | -0.221 | -0.158 | 0.106 | -0.55
COC(=O)CC=C[C@@H](C)[C@@H]1C=C[C@H](O)[C@@H](CO)O1 | 0.0429 | -0.0733 | 0.43 | 0.367 | -0.818 | -0.154 | 0.647 | -0.546 | 0.297 | -0.139
O=C(NN=C1C[C@@H](O)[C@@H](O)[C@@H]2[C@@H]3C(=O)N(C[C@@H]4CCCO4)C(=O)[C@@H]3CC[C@@H]12)OCc1ccccc1 | 0.457 | 0.246 | 0.686 | -0.817 | -1.51 | -0.243 | 0.111 | -0.139 | -0.306 | -0.421
Cc1ccc(S(=O)(=O)N[C@H]2COC(=O)CC=C[C@H](C)[C@@H](NS(=O)(=O)c3ccc(C)cc3)COC(=O)CC=C[C@@H]2C)cc1 | 0.584 | -0.622 | 0.518 | -0.324 | -0.6 | -0.351 | -0.476 | -0.0381 | -0.129 | 0.149
